# Sampled rows, rich in hits. Any-hit rate of the full collection: about 5.8%.
# PINK1 modulator: A Quantitative High throughput Screen to Identify Chemical Modulators of PINK1 Expression | PINK1 immunofluorescence, high-content cytometry, 24 h | Potency, µM (doses to about 76.6 µM), usual class: activators | 410,000 compounds, 0.2% hits; active = well fitted activation curve with a large enough effect; inconclusive = small, poorly fitted or top-dose-only effect; cell line not stated here; note: nearly all actives have a fitted effect of over 65% in size
#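 Decision-based qHTS: stable cells, 24 h exposure to five compound concentrations, CCCP as control. Fixed cells stained for PINK1 plus nuclear, mitochondrial and cell markers, cytometer read.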
# SW480 rereplic: A quantitative high throughput screen for small molecules that induce DNA re-replication in SW480 colon adenocarcinoma cells. SW480 DNA re-replication, Hoechst DNA content imaging, 48 h. Potency, µM (doses to about 46.1 µM), actives largely listed as activators. 340,000 compounds, 1.8% hits. AID 624297, 2012; note: nearly all actives have a fitted effect of over 55% in size
#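 Quantitative HTS format with DMSO vehicle controls; 48 hr drug incubation at 37 C, then 40 min Hoechst staining and scanning imager measurement at 405 nm excitation.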
# MCF10A rerep: A quantitative high throughput screen for small molecules that induce DNA re-replication in MCF 10a normal breast cells | MCF 10A DNA re-replication, Hoechst nuclear intensity, 48 h | Potency, µM (series often up to 46.1 µM), actives largely listed as activators | 350,000 compounds, 2.9% hits | AID 624296, 2012; note: nearly all actives have a fitted effect of over 50% in size
# KB-V1 cytotox: qHTS assay for MDR1-selective chemotherapeutics: Primary screen using the drug-selected MDR subline cells KB-V1. KB-V1 MDR cells viability, CellTiter-Glo, 72 h. Potency, µM (doses to about 46.1 µM), actives largely listed as cytotoxic. 400,000 compounds, 3.4% hits. AID 1347076, 2019; note: nearly all actives have a fitted effect of over 60% in size
#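 Potencies derive from concentration-effect curves fitted to normalized luminescence (CellTiter-Glo) of KB-V1 cells treated for 72 h at 37 degrees C in phenol-red-free DMEM containing 10% FBS.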
# KB-3-1 tox: qHTS assay for MDR1-selective chemotherapeutics: Primary screen using the parental adenocarcinoma cell KB-3-1; KB-3-1 viability, CellTiter-Glo ATP luminescence, 72 h; AID 1347075, 2019; Potency, µM (top dose mostly 46.1 µM), usual class: cytotoxic; 400,000 compounds, 1.4% hits; note: nearly all actives have a fitted effect of over 60% in size
#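 Here the drug-naive KB-3-1 line serves as comparator for MDR sub-line selectivity; cells received compound titrations, 72 h at 37 °C, then CellTiter-Glo readout.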
# ALOX12 inh: Primary qHTS assay for inhibitors of human arachidonate 12S-lipoxygenase (ALOX12): Round 2. Polyunsaturated fatty acid lipoxygenase ALOX12 (Homo sapiens), P18054. purified 12hLO, xylenol orange hydroperoxide absorbance. Potency, µM (series often up to 108 µM), actives largely listed as inhibitors. 580,000 compounds, 1.1% hits. AID 1671190, 2021
# Target sequence (P18054 whole entry, looked up): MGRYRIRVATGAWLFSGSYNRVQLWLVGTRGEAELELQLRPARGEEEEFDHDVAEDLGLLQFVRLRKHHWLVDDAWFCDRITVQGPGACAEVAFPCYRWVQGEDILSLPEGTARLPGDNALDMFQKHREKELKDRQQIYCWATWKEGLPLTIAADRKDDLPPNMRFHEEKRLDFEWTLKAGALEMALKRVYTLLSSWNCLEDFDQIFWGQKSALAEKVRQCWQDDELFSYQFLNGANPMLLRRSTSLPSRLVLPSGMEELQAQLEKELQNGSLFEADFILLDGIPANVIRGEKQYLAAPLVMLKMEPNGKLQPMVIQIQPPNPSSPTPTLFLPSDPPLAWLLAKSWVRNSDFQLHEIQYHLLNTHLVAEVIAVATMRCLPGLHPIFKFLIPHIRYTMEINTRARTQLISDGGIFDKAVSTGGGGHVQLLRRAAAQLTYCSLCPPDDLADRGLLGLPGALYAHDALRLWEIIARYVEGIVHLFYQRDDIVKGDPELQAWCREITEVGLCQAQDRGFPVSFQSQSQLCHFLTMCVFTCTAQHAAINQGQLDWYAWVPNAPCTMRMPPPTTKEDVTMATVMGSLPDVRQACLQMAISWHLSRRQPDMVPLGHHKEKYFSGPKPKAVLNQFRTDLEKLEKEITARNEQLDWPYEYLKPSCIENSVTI
#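 Purified human 12hLO (150 nM final) in 25 mM Hepes, 0.01% Triton X-100, pH 7.0 was preincubated 15 min at room temperature with compound. Then 40 uM arachidonic acid was added, 30 min. Hydroperoxide was read by Fe-XO absorbance ratio 573/405 nm.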
# A number is an active result; . = inactive; ? = inconclusive; / = not tested or not shown; ! = not confirmed by another sample. Unless noted, calls come from the whole dose curve; as a rule, active = well fitted curve in the direction sought with a large enough effect; inconclusive = small, poorly fitted or top-dose-only effect, or another doubt; inactive = no such curve, though single readings can be large; an effect the other way counts as inactive or inconclusive.
SMILES,PINK1 modulator,SW480 rereplic,MCF10A rerep,KB-V1 cytotox,KB-3-1 tox,ALOX12 inh
Cc1nn(CCC#N)c(C)c1[C@@H]1C=C[C@@H](NCc2ccc(C(C)C)cc2)C1,/,/,/,/,/,.
CCOC(=O)/C=c1\s/c(=C\c2ccc3cc(OC)ccc3c2)c(=O)n1CC(=O)NCc1ccc2c(c1)OCO2,20µM,.,.,?,18µM,.
Cc1cc(C)c(NC(=O)CC2(C(=O)O)CCCC2)c(C)c1,/,/,/,/,/,.
Cc1ccccc1-n1nnnc1Sc1nnnn1-c1ccccc1,.,?,15µM,?,?,.
Cc1oc(-c2cccc(F)c2)nc1CN1CCCN(C(=O)c2ccco2)CC1,.,.,.,.,.,?
O=S(=O)(c1ccc(NC(=S)NCCC(c2ccccc2)c2ccccc2)cc1)N1CCOCC1,?,?,5.2µM,?,?,45µM
Cc1cc(C)c2cc(C(=O)OCC(=O)N3CCCCC3C)[nH]c2c1 (stereo unspecified),/,/,/,/,/,.
OCCCNc1cc(-c2ccnc(Nc3cccc(Cl)c3)n2)ccn1,.,?,?,0.13µM,?,.
COc1ccccc1-c1cc(NC=O)c2ncc(-c3cccc(C(F)(F)F)c3)n2c1,.,/,/,?,?,.
Cc1ccc(C(C)C)c(OCC(=O)Nn2c(=O)[nH]c3ccccc3c2=O)c1,.,.,.,21µM,.,.
CC1CC(NC(=O)c2cc3c(=O)n4ccccc4nc3n2C)CC(C)(C)C1 (stereo unspecified),.,10µM,10.3µM,?,.,.
Nc1c(N(CCC2=CCCCC2)C(=O)Cc2ccc(F)cc2)c(=O)[nH]c(=O)n1Cc1ccccc1,.,?,.,.,.,.
COc1ccc(CN(C(=O)c2ccc(-c3ccccc3)[nH]2)C(C(=O)NC(C)(C)C)c2ccncc2)cc1 (stereo unspecified),.,?,.,12µM,?,.
COc1ccc(NC(=O)Cc2c(C)c3c(O)cc(C)cc3oc2=O)c(OC)c1,/,/,/,/,/,.
COC(CNC(=O)Cc1c(C)nc2c(-c3ccccc3)c(C)nn2c1C)OC,.,.,.,?,.,.
COc1cccc(OC)c1OCCCCn1cnc2ccccc2c1=O,.,.,?,?,.,.
NC1=NC(c2ccc(F)cc2)n2c(nc3ccccc32)N1 (stereo unspecified),.,?,25.9µM,.,.,.
O=[N+]([O-])c1ccc(N=Nc2c(Cl)cc(O)cc2Cl)cc1,?,?,?,.,18µM,?
COc1ccc2oc(-c3ccncc3)cc(=O)c2c1,.,.,.,3.7µM,?,.
CC(=O)c1cc2c(cc1O)CCCC2,/,/,/,/,/,.
NS(=O)(=O)c1cccc(NC(=O)CSc2nnnn2-c2ccccc2)c1,.,.,?,?,.,.
Cc1cnc(CNc2nc(-c3ccccc3C)nc3ccccc23)cn1,.,/,/,/,/,.
CCOC(=O)c1c(N/N=C/c2cccnc2)n[nH]c1C,.,?,?,5.8µM,9.2µM,.
CCOC(=O)[C@]12CCC=C1N(Cc1ccc(Cl)cc1Cl)C(=O)[C@H](CC(=O)N1CCN(C(=O)c3ccco3)CC1)C2,.,/,/,10µM,.,.
CC(C)(CNC(=O)CCc1ncc(-c2ccc(F)cc2)o1)N1CCOCC1,/,/,/,/,/,.
SMILES,PINK1 modulator,SW480 rereplic,MCF10A rerep,KB-V1 cytotox,KB-3-1 tox,ALOX12 inh
O=C(Nc1ccc(Cl)c(S(=O)(=O)N2CCCCC2)c1)c1ccncc1,.,.,.,?,.,.
Cc1ccc(NC(=O)[C@H](NC(=O)[C@@H]2Cc3ccccc3CN2)c2ccccc2)cc1C,?,.,25.9µM,.,.,.
C/C(=N\NC(=S)Nc1cc(S(=O)(=O)N2CCOCC2)ccc1Cl)c1ccccc1F,.,?,?,3.7µM,?,?
FC(F)(F)c1nc(N2CCCC2)ncc1-c1nnnn1-c1ccccc1,.,.,.,2.9µM,?,.
CC(N)=Nc1ccc([N+](=O)[O-])cc1,.,.,.,?,.,.
N=C1/C(=C/c2ccc(-c3cccc(C(=O)O)c3)o2)C(=O)N=C2SC=C(c3ccccc3)N12,.,.,5.8µM,.,.,28µM
CC(C)(C)c1ccc(C(=O)Nc2ccc(S(=O)(=O)Nc3cnc4ccccc4n3)cc2)cc1,.,.,?,.,.,?
CCOC(=O)C1CCN(C(=O)Nc2ccc3nc(-c4ccco4)c(-c4ccco4)nc3c2)CC1,.,.,?,.,.,/
COc1ccc(C(=O)Nc2cc(C)nn2-c2nc(C)cc(C)n2)cc1,/,/,/,/,/,.
CC(=O)Nc1cccc(C(=O)OC(C)C(=O)NCc2ccc3c(c2)OCO3)c1 (stereo unspecified),.,.,.,.,.,.
Cc1ccc2nc3c(cc(C(=O)NC4CCCCC4)c(=N)n3C3CCCCC3)c(=O)n2c1,.,18µM,?,?,?,.
N#CN=CN1CC=C(c2ccc(Cl)cc2)CC1,.,/,/,2.31µM,9.2µM,.
CSc1cccc(NC(=O)c2ccc3c(c2)N(C)C2CCCCCN2C3=O)c1 (stereo unspecified),/,/,/,/,/,.
Cc1c(F)cccc1NC(=O)Nc1cccc(-c2ccc(N3CCOCC3)nn2)c1,/,/,/,/,/,.
CCC(Oc1ccccc1F)C(=O)NCc1csc(-c2ccccc2)n1 (stereo unspecified),/,/,/,/,/,.
COCC(C)n1c(C)cc(C(=O)Cn2cnc3sccc3c2=O)c1C (stereo unspecified),/,/,/,/,/,.
CCc1ccc(-c2noc(CSc3nnc(-c4ccccc4OC)n3CC)n2)cc1,/,/,/,/,/,.
Clc1ccccc1C1Nc2cccc3cccc(c23)N1,.,.,.,.,.,.
COc1ccccc1C(=O)NCCC(=O)NCCCSc1ccccc1,.,.,.,20.6µM,.,.
COc1nc(OCC#N)nc(N2CCOCC2)n1,/,/,/,/,/,.
Cc1ccc(-c2csc(NC(=O)c3cc4cnn(C(C)C)c4nc3C)n2)cc1,/,/,/,/,/,.
O=C(Nc1ccccc1)Nc1ccc(F)cc1F,.,8.2µM,.,.,.,.
C=CCSc1nnc(NC(=O)c2cccc(S(=O)(=O)N(C)c3ccccc3)c2)s1,.,.,?,16.4µM,.,.
CCn1c(COc2ccccc2)nnc1SCC(=O)Nc1cc(C)ccc1OC,.,.,.,15µM,.,.
COc1cc(CC(=O)OCc2ccccc2C#N)ccc1C,/,/,/,/,/,.
O=C(Cn1cccc1C(=O)c1ccccc1)NCc1ccccc1,.,.,.,23µM,.,.
CCSc1oc(-c2ccc(C)cc2)nc1S(=O)(=O)c1ccccc1,/,/,/,/,/,31.6µM
